Shown is part of a subset that was picked to be rich in hits.
nsP2pro primary: blocks chikungunya virus nsP2 protease peptide cleavage | Potency, µM (top dose mostly 24.9 µM), for the others: top-dose activity change, negative = inhibition, usual class: inhibitors | Q8JUX6 | FRET peptide cleavage, nsP2pro, fluorescence 1 h | AID 1964107 | 1.1% of 31,000 active; further: nearly all actives have a fitted effect of over 60% in size
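Recombinant nsP2pro (150 nM) was preincubated with compound 15 min at room temperature in 10 mM Tris-HCl pH 8.0, 0.01% Tween 20. Peptide 2 FRET substrate (2.5 uM) was then added and fluorescence read after 1 h. Seven-point series, up to 25 uM.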
nsP2 cell sec: inhibits CHIKV nsP2 protease in cells; shares compounds with nsP2pro primary; cell-based CHIKV nsP2 protease reporter assay; Potency, µM (top dose mostly 51.1 µM), for inactives: top-dose activity change, negative = inhibition, usual class: inhibitors; 10% of 450 active; AID 1964100; further: nearly all actives have a fitted effect of over 70% in size
Target sequence (Q8JUX6 220-798 limits assumed): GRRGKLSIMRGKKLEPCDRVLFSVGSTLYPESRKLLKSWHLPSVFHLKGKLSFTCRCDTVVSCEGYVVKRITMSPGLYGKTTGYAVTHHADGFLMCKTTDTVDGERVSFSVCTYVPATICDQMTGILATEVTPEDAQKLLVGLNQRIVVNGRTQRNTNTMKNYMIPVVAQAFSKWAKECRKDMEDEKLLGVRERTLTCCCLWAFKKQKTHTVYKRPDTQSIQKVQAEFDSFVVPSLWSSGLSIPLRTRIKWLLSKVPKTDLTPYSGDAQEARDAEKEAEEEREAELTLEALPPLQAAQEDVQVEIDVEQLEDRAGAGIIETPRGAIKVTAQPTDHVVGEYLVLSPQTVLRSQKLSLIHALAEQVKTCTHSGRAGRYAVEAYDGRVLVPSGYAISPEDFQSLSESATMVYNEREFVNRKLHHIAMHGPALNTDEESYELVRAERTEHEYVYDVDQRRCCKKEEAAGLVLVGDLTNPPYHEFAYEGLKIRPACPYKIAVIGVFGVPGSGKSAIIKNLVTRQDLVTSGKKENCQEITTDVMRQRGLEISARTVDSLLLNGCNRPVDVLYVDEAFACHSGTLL
NSP2 full ctr: full-length CHIKV NSP2 protease inhibition, selectivity. shares compounds with nsP2pro primary. Full-length CHIKV NSP2 protease enzymatic counterscreen. Potency, µM (highest dose often 50.7 µM), without a hit: at the top dose activity change, negative = inhibition, hits mostly inhibitors. 39% of 410 active. AID 1964101; further: nearly all actives have a fitted effect of over 65% in size
Furin counter: human furin inhibition, counterscreen for nsP2pro inhibitors | Recombinant human furin enzymatic counterscreen, fluorogenic substrate | shares compounds with nsP2pro primary | 6% of 410 active | Potency, µM (titrated, usually from 50.6 µM), for inactives: at the top dose activity change, negative = inhibition, usual class: inhibitors | AID 1964102
nsP2 NS23 pep: selectivity test for CHIKV nsP2 protease inhibitors: endogenous NS2/3 peptide. shares compounds with nsP2pro primary. Purified CHIKV nsP2 protease, endogenous NS2/3 peptide cleavage. Potency, µM (titrated, usually from 51 µM), inactives show at the highest dose activity change, negative = inhibition, hits mostly inhibitors. 34% of 410 active. AID 1964103; further: nearly all actives have a fitted effect of over 55% in size
Papain counter: inhibits papain in a CHIKV nsP2 protease selectivity counterscreen; Potency, µM (titrated, usually from 51 µM), for the others: top-dose activity change, negative = inhibition, hits mostly inhibitors; purified papain protease activity, enzymatic inhibition; 5% of 410 active; AID 1964104; shares compounds with nsP2pro primary
nsP2pro confirm: confirmation of CHIKV nsP2 protease inhibitors; shares compounds with nsP2pro primary; CHIKV nsP2 protease enzymatic activity, qHTS; Potency, µM (top dose mostly 25.5 µM), inactives show at the highest dose activity change, negative = inhibition, most hits filed as inhibitors; 43% of 410 active; AID 1964105; further: nearly all actives have a fitted effect of over 75% in size
HCV NS3 counter: inhibits HCV NS3/4A protease in an nsP2pro selectivity counterscreen; shares compounds with nsP2pro primary; 20% of 410 active; Potency, µM (doses to about 50.9 µM), hits mostly inhibitors; HCV NS3/4A protease biochemical counterscreen; AID 1964106; further: nearly all actives have a fitted effect of over 55% in size
Starred values were filed as active, the others as inactive; i = inactive; ? = inconclusive; [ ] = dose if it differs, or a comment. The call rests on the fitted dose curve. On the % scale 0 is the no-effect control and ±100 the full control effect; potency means the concentration at half of the fitted maximal effect.

SMILES | nsP2pro primary | others
Cc1sc2c(c1C)C(c1ccc(Cl)cc1)=N[C@@H](CC(=O)Nc1ccc(OCCOCCOCCOCCNc3cccc4c3C(=O)N(C3CCC(=O)NC3=O)C4=O)cc1)c1nnc(C)n1-2 (some centres undefined) | 0.8%[10 µM]
O=C1CCCC2=C1C(c1[nH]ncc1Cl)NC(=S)N2 (centres undefined) | -3.6%
O=C1Nc2ccccc2C12CC2c1cc(Cl)c(O)c(Cl)c1 (centres undefined) | 2.0%
Cc1cc(N2CCOCC2)cc2[nH]c(-c3c(NC[C@@H](O)c4cccc(Cl)c4)cc[nH]c3=O)nc12 | 12.3%
COc1ccc(S(=O)(=O)Nc2cccnc2Nc2ccc(O)cc2)cc1 | ? | nsP2 cell sec=-8.3%;NSP2 full ctr=7.8%;Furin counter=-13.0%;nsP2 NS23 pep=i;Papain counter=-8.9%;nsP2pro confirm=1.0%;HCV NS3 counter=i
O=C(N[C@@H]1CN(C(=O)c2nccc3ccccc23)C[C@H]1CO)c1ccccc1 | -3.2%
Nc1c(-c2ccccc2)nc(Cl)c2c(O)n[nH]c(=O)c12 | 9.88µM* | nsP2 cell sec=-1.8%;NSP2 full ctr=-4.5%;Furin counter=-7.2%;nsP2 NS23 pep=i;Papain counter=24.1%;nsP2pro confirm=-6.7%;HCV NS3 counter=i
CN(C)CCc1c[nH]c2ccc(CS(=O)(=O)N3CCCC3)cc12 | -11.7%
COc1ccc(CNc2ccc(S(=O)(=O)Nc3nccs3)cc2)c(O)c1 | -6.1%
CC(=O)O[C@@H]1CC2C(C)(C)C(=O)C=C[C@]2(C)C2CC[C@]3(C)C(=CC(=O)O[C@H]3c3ccoc3)[C@@]21C (some centres undefined) | 1.6%
COc1cc(F)cc(F)c1[S+](=O)([O-])N1CCN([S+](=O)([O-])c2ccc3c(c2)OCCO3)CC1 | i
Cc1ccc(OCCn2c(CCNC(=O)C3CCOCC3)nc3ccccc32)cc1 | -8.2%
COc1ccc(-c2ccc3cc(C(=O)O)ccc3c2)cc1C12CC3CC(CC(C3)C1)C2 | -21.2%
CC(C)(O[C@@H]1O[C@H](CO)[C@@H](O)[C@H](O)[C@H]1O)C(OC(=O)/C=C\c1ccc(O)cc1)C(=O)OCc1ccc(O[C@@H]2O[C@H](CO)[C@@H](O)[C@H](O)[C@H]2O)cc1 (some centres undefined) | 9.9%[10 µM]
Oc1cc(O)c2c(c1)O[C@H](c1ccc(O)c(O)c1)[C@H](O)C2 | -0.1%
Cc1cc(-c2nnc3n2CCCCC3)c(C)n1-c1cccnc1 | -5.1%
CCOC(=O)c1c(NC(=O)COc2ccccc2)sc(C(C)=O)c1C | 19.7%
O=C(c1cc(F)ccc1F)N1CCCC(Cc2noc(-c3ccccc3)n2)C1 (centres undefined) | -1.2%
N#Cc1cccc(C#N)c1-c1nc2c3ccccc3c3cc(Cl)ccc3c2[nH]1 | -8.3%
Cc1c(C(=O)NCC2CCCO2)[nH]c2c1C(=O)CC(c1ccco1)C2 (centres undefined) | -21.6%
Cc1ccnc(C(=S)N2CCN(c3cccc(C(F)(F)F)c3)CC2)c1 | -1.3%
CO/N=C(\C(=O)N[C@@H]1C(=O)N2C(C(=O)O)=C(CSc3cnns3)CS[C@H]12)c1csc(N)n1 | -46.3%
COc1ccc(NC(=O)/C=C\C(=O)N(c2ccc(C(C)C)cc2)C(C(=O)NCc2ccco2)c2ccc(F)cc2)cc1 (centres undefined) | -19.2%
CN(C)Cc1c(C(=O)NCCOc2ccc(C(=O)NO)cc2)oc2ccccc12 | -13.7%
c1ccc(-n2cc(-c3nnc4n3CCCCC4)c3ccccc32)cc1 | i
SMILES | nsP2pro primary | others
CNS(=O)(=O)c1ccccc1Nc1nc(Nc2ccc(N3CCN(C)CC3)cc2OC)ncc1Cl | 105.0%
Cc1ccc(CS(=O)(=O)c2ncc(Cl)c(C(=O)Nc3nc4ccc(F)cc4s3)n2)cc1 | -0.1%
Cc1cc(C(=O)N2CCCC(C(=O)Nc3cccc(-c4cc5ccccc5[nH]4)c3)C2)nn1C (centres undefined) | -1.3%
O=C(O)c1ccc(-c2ccc3ncnc(N4CCOCC4)c3c2)o1 | -0.5%
CCOC(=O)N1CCN(C(=O)Cn2sc3nc(C)cc(C)c3c2=O)CC1 | 3.94µM* | nsP2 cell sec=24.2%;NSP2 full ctr=?;Furin counter=3.3%;nsP2 NS23 pep=20.6µM*;Papain counter=-12.9%;nsP2pro confirm=4µM*;HCV NS3 counter=i
CC[C@H]1OC(=O)[C@H](C)C(=O)[C@H](C)[C@@H](OC2O[C@H](C)C[C@H](N(C)C)[C@H]2O)[C@@H](C)C[C@@H](C)C(=O)/C=C/[C@]1(C)O (some centres undefined) | 4.0%[10 µM]
Nc1cccc(CNc2ccc(S(=O)(=O)Nc3nccs3)cc2)c1O | i[5.1 µM]
CCn1nc(C)cc1S(=O)(=O)N[C@H]1[C@H]2CCO[C@H]2[C@@H]1N1CCCCC1 | i
CC(C)(CO)C(O)C(=O)NCCC(=O)O (centres undefined) | -11.3%
CCOC(=O)c1cccc(NC(=O)CCSCCc2ccccn2)c1 | -13.7%
C/C(=N\N=C(N)N)c1ccc(NC(=O)Nc2ccc(/C(C)=N/N=C(N)N)cc2)cc1 | 8.81µM* | nsP2 cell sec=5.8%;NSP2 full ctr=16.3µM*;Furin counter=16.3µM*;nsP2 NS23 pep=29.1µM*;Papain counter=?;nsP2pro confirm=8.96µM*;HCV NS3 counter=18.3µM*
COC(=O)c1cccc(-n2c(CCC(=O)O)ccc2-c2cccs2)c1 | 8.91µM* | nsP2 cell sec=2.1%
COc1ccccc1N1CCN(C(=O)Cn2c(C)cc3nc4n(c(=O)c32)CCCCC4)CC1 | -12.2%
CC(C)NC(=O)c1nc(-c2ccc([S+](C)(=O)[O-])cc2)c2ccccn12 | 3.8%
OCCC#Cc1ccc(CN2CCC(CO)(Cc3ccccc3Cl)CC2)cc1 | i

Compound activity from PubChem BioAssay.
